# About 83,000 compounds went through this panel and 20% of them were active in at least one assay; those are over-represented in the sample as a whole.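 Testing used 96-well plates and a 48-hour single-concentration exposure. Example: -40 means 40% of the starting cells died.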 Values without a mark were called inactive. Active and inactive are the calls of the source. The calls were made as follows: active = growth percent below 10; inactive = the rest.
# What was measured:
# Assay in all cases: NCI-60 one-dose screen, 48 h (100 = growth as untreated, 0 = no growth, -100 = all killed)
# Conditions in all cases: 10 µM unless noted
# SR leukemia = tested on: SR leukemia
# RPMI-8226 leukemia = tested on: RPMI-8226 leukemia
# OVCAR-8 ovarian = tested on: OVCAR-8 ovarian
# OVCAR-5 ovarian = tested on: OVCAR-5 ovarian
# OVCAR-4 ovarian = tested on: OVCAR-4 ovarian
# SK-OV-3 ovarian = tested on: SK-OV-3 ovarian
# IGROV1 ovarian = tested on: IGROV1 ovarian
# OVCAR-3 ovarian = tested on: OVCAR-3 ovarian
# NCI/ADR-RES ovarian = tested on: NCI/ADR-RES ovarian
# HS 578T breast = tested on: HS 578T breast
SMILES,growth (SR leukemia),growth (RPMI-8226 leukemia),growth (OVCAR-8 ovarian),growth (OVCAR-5 ovarian),growth (OVCAR-4 ovarian),growth (SK-OV-3 ovarian),growth (IGROV1 ovarian),growth (OVCAR-3 ovarian),growth (NCI/ADR-RES ovarian),growth (HS 578T breast) [%]
COC(=O)c1cc(Nc2ccc(O)c3c2C(=O)c2c([N+](=O)[O-])ccc(O)c2C3=O)cc(C(=O)OC)c1,2.02% (active),17.9%,65.1%,50.4%,80.5%,82.3%,85.9%,54.7%,71.2%,–
CC(=O)Nc1ccc(S(=O)(=O)Cl)cc1,86.8%,100%,113%,109%,110%,106%,116%,112%,116%,–
Oc1ccc([S+](c2ccc(O)cc2)c2ccc(O)cc2)cc1,89.1%,96%,94.3%,101%,107%,106%,110%,114%,112%,–
CC1(C)NC(=S)NC1=O,93.1%,101%,106%,108%,103%,98.6%,116%,112%,104%,–
CC(C)(CNC1CCCCC1)OC(=O)c1ccccc1,106%,106%,101%,114%,110%,106%,106%,102%,103%,–
CCCCCCNc1nc(N2CCOCC2)c2[nH]c(NCCCCCC)nc2n1,-29.2% (active),-44.4% (active),-67.7% (active),-92% (active),-88.9% (active),-97.1% (active),-55.4% (active),-98.1% (active),-98% (active),–
O=C(/C=C\c1ccc(NCc2ccc(C(=O)O)cc2)cc1)CCl,-12.1% (active),60.4%,66.9%,114%,90.6%,106%,90.4%,72.4%,100%,–
NC(N)=N/N=C/c1cccc(Br)c1,104%,95.3%,110%,104%,91.6%,91.4%,86.4%,99.8%,103%,–
CCCCCCN(CCCCCC)CCC(=O)Nc1ccc(S(=O)(=O)c2ccc(NC(=O)CCN(CCCCCC)CCCCCC)cc2)cc1,7.85% (active),60.7%,90.8%,82.9%,77.6%,84.2%,84.3%,80.7%,83.8%,–
N#CC1=C(N2CCOCC2)NC2c3ccccc3Sc3ccccc3N2C1=N (centres undefined),119%,106%,98.7%,109%,109%,81.7%,79.1%,103%,89.9%,–
O=CN/N=C/c1ccc(Cl)c([N+](=O)[O-])c1,39.9%,15.6%,18.1%,31%,49.6%,46.9%,16.9%,18.1%,107%,–
C=C(C)C(C(=O)OCC)(C(=O)OCC)C(C)C,120%,99.4%,108%,94.7%,98.5%,107%,117%,116%,116%,–
Oc1ccc2ccccc2c1/C=N\Nc1ccccn1,8.32% (active),25.2%,14.5%,65.3%,8.67% (active),19.8%,-4.78% (active),5.04% (active),0.917% (active),–
CC(=O)CC(=O)OC/C=C(/C)CCC=C(C)C,92.2%,112%,103%,100%,113%,111%,116%,110%,102%,–
COc1ccccc1CNCCCN1C(=O)c2ccc3c4c(ccc(c24)C1=O)C(=O)N(CCCNCc1ccccc1OC)C3=O,-45.7% (active),-31.8% (active),-47.1% (active),-27.4% (active),-96.5% (active),0% (active),-58.2% (active),-59.9% (active),-2.55% (active),–
N=C(N)N=Nc1ccc(NN=C(N)N)c2ccccc12,109%,110%,96.2%,108%,106%,88.1%,107%,127%,110%,–
O=C(O)COc1ccc([N+](=O)[O-])cc1Cl,97.6%,94.2%,110%,102%,106%,98.7%,100%,123%,107%,–
CC(=O)O.[In],93.4%,102%,102%,105%,114%,103%,106%,116%,107%,–
CCC(C)CC(N)O (centres undefined),105%,111%,107%,99.9%,109%,111%,118%,110%,109%,–
CCOC(=O)C1CCCN1C(=O)C1(NC(C)=O)CCCC1 (centres undefined),102%,95.7%,103%,96.4%,105%,104%,96.8%,103%,103%,–
CCCCS(=O)(=O)c1cc(Nc2ccc(O)c3c2C(=O)c2ccccc2C3=O)ccc1C,58.6%,80.9%,86.6%,78.5%,78.9%,87.8%,81.8%,46.4%,82.2%,–
CCCCCN1CCN(C(CC(=O)c2ccccc2)C(=O)c2ccccc2)CC1 (centres undefined),0.154% (active),12.6%,101%,110%,107%,102%,57.8%,55.3%,99%,–
O=C(N/N=C/c1coc2ccccc2c1=O)c1cc2oc(-c3ccccc3)cc2[nH]1,87.7%,67%,110%,106%,98.7%,102%,–,99.8%,118%,107
CCCCCCCCCCCCc1ccc([N+](CC)(CC)CC)cc1,32.4%,6.37% (active),31.7%,92.3%,21.6%,73.2%,48.1%,–,103%,65.4
O=C(CCl)c1ccc2c(c1)CCCC2,7.36% (active),84.6%,95.6%,107%,107%,110%,89.2%,–,108%,94.7
C/C(=N\Nc1ccc(Cl)cn1)c1ccccn1,4.86% (active),8.56% (active),16.6%,23.1%,28.7%,3.63% (active),10.2%,–,-10.2% (active),34.6
O=C(CCC(=O)N(CCO)CCO)N(CCO)CCO,89.8%,101%,103%,105%,105%,99%,98.1%,–,108%,–
CCCCCCCCC1OC1CCCCCCCC(=O)O (centres undefined),101%,98.4%,101%,108%,115%,95.3%,–,108%,104%,98.6
O=c1oc2ccc3ccccc3c2cc1-c1ccnc2[nH]c(=S)[nH]c(=O)c12,82.7%,89.1%,99.8%,112%,117%,93.1%,104%,–,94.8%,107
C/C(CCC(=O)O)=N/Nc1ccc([N+](=O)[O-])cc1,40.6%,51.9%,70.4%,68.1%,66.3%,–,103%,89.9%,49.6%,92.9

# From PubChem BioAssay (NCI)
